Results taken from PMC6925144, “A prospective compound screening contest identified broader inhibitors for Sirtuin 1” (Scientific Reports, 2019).

target: NAD-dependent deacetylase Sirtuin 1 (human, UniProt Q96EB6); assay: primary screen, percent inhibition; higher = more effect of the substance; parameters: mean of n = 4; conditions: 10 µM
Procedure: Note that the inhibitory assay was conducted with NAD+.

Sequence of NAD-dependent deacetylase Sirtuin 1 (Q96EB6 2-747 limits assumed): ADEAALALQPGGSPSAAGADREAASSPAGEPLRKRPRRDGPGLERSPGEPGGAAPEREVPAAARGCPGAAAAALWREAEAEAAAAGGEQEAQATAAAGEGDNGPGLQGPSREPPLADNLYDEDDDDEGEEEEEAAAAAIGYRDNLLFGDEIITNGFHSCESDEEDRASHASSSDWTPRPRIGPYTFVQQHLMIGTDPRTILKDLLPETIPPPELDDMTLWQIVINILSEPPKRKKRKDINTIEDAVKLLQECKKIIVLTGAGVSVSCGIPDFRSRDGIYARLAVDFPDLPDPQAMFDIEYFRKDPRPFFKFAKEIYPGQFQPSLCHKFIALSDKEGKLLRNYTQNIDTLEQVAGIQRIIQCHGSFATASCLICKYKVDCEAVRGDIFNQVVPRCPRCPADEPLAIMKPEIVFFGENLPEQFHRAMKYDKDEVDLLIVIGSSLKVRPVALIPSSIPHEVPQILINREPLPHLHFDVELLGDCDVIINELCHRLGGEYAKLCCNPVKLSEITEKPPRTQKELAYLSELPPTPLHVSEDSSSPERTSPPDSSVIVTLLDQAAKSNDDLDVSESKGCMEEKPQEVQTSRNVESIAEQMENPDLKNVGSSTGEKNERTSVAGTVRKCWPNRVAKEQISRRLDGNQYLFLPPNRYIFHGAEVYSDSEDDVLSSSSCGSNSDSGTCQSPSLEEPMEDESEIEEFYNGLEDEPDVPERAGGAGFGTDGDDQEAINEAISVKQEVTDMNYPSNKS

SMILES | TSA(without NAD+) / Inhibitory assay (Promega kit) / Mean (%) | TSA(with NAD+) / Inhibitory assay (Promega kit) / Mean (%)
O=C(NC(=S)Nc1ccc(-c2nc3ccccc3[nH]2)cc1)C12CC3CC(CC(C3)C1)C2 | 22.7 | 
Cc1cccc(NS(=O)(=O)c2cccc(C(=O)OCC(=O)NC(=O)NC34CC5CC(CC(C5)C3)C4)c2)c1 |  | 31
N#CC(C(=O)c1ccc(NS(=O)(=O)c2ccccc2)cc1)c1nc(-c2ccccn2)cs1 (stereo not shown) | -150 | 
COc1ccc(N(C)S(=O)(=O)c2cccc(C(=O)Nc3ccc(-n4cnnn4)cc3)c2)cc1 | 26.1 | 
NC(=O)C1CCN(c2nc(-c3cccnc3)nc3sc4c(c23)CCCC4)CC1 |  | 39.7
COc1ccc2cc(/C=C/C(=O)Nc3ccc(C(N)=O)cc3)ccc2c1 |  | 19.8
Cc1ccc(C(=O)Nc2nc3ccc(NS(=O)(=O)c4ccc5c(c4)CCC(=O)N5)cc3s2)s1 | 31.3 | 
Cc1ccc(N(C)S(=O)(=O)c2cccc(C(=O)Nc3ccc(C(N)=O)cc3)c2)cc1 | 0.783 | 
COc1ccc(NC(=O)c2ccc(NC(=O)COC(=O)C34CC5CC(CC(Br)(C5)C3)C4)cc2)cc1 | 17.2 | 
NCc1nc2c(cnn2-c2ccccc2)c(=O)[nH]1 | 62.5 | 
Cc1nc(-c2ccc(CCNC(=O)c3ccc(NC(=O)c4cccs4)cc3)s2)cs1 | 27 | 
Cc1ccc(N(C)S(=O)(=O)c2cccc(C(=O)Nc3ccc(Br)c(C)c3)c2)cc1 |  | 27
c1ccc(-c2[nH]c3c(ccc4ccccc43)c2-c2ccccc2)cc1 | -0.157 | 
O=C1/C(=C/c2cnn(-c3ccccc3)c2)Oc2cc(O)ccc21 | 9.45 | 
O=C(NN/C=C1/C(=O)N(c2cccc(C(F)(F)F)c2)C(=O)c2ccccc21)c1cccc(S(=O)(=O)Nc2ccccc2Cl)c1 | -38.6 | 
Cc1nc(N2CCC(C(N)=O)CC2)c2c3c(sc2n1)CCCCC3 | 14.5 | 
NC1=Nc2nc3ccccc3n2C(c2ccc(-c3ccc(C(=O)O)cc3)o2)N1 (stereo not shown) | 17.6 | 
O=C(CSc1nnnn1-c1ccc(O)cc1)N1N=C(c2ccc3ccccc3c2)CC1c1ccccc1 (stereo not shown) | 28.5 | 
O=C1/C(=C/NNC(=O)C23CC4CC(CC(C4)C2)C3)c2ccccc2C(=O)N1Cc1ccccc1 | -173 | 
O=C1/C(=C\c2cc(Br)cc(Br)c2O)CC/C1=C\c1cc(Br)cc(Br)c1O | 44.3 | 

SMILES | TSA(without NAD+) / Inhibitory assay (Promega kit) / Mean (%) | TSA(with NAD+) / Inhibitory assay (Promega kit) / Mean (%)
CC(=C/c1ccccc1)/C=N/NC(=O)c1cc(-c2ccc(C)cc2)n[nH]1 | 0.0522 | 
CN(c1ccccc1)S(=O)(=O)c1cccc(NC(=O)CCCc2c[nH]c3ccccc23)c1 | -10.4 | 
NC(=O)C1CCN(c2nc(CSc3ccccc3)nc3sc4c(c23)CCCC4)CC1 | 12.9 | 
Cc1ccc(N(C)S(=O)(=O)c2cccc(C(=O)Nc3ccc4c(c3)C(=O)N(C)C4=O)c2)cc1 |  | 25
Cc1cc(F)ccc1N1CCCC(Nc2ccc3nnnn3n2)C1 (stereo not shown) | 6.7 | 
Cc1sc2nc(CSc3ccccc3)nc(N3CCC(C(N)=O)CC3)c2c1C | -36.8 | 
NC(=O)c1cccc(NC(=O)c2cc3c(s2)-c2ccccc2CC3)c1 | 4.33 | 
Cc1nc(N2CCC(C(N)=O)CC2)c2c3c(sc2n1)CCCC3 | 11.5 | 
CCOc1cc(/C=N/NC(=O)c2cc3c(s2)CCCC3)ccc1OCC(=O)Nc1cccc(C(F)(F)F)c1 | -2.14 | 
COc1ccc(N(C)S(=O)(=O)c2cccc(C(=O)Nc3ccc(Br)cc3)c2)cc1 |  | 29.2
CCn1c2ccccc2c2cc(NC(=O)C(C)OC(=O)c3cccc(S(=O)(=O)Nc4ccc(Cl)cc4)c3)ccc21 (stereo not shown) | 23.9 | 
COc1ccc(NC(=O)CSc2nnc(Nc3ccc(SC(F)F)cc3)s2)cc1OC | 16.2 | 
Cc1ccc([N+](=O)[O-])cc1S(=O)(=O)Nc1ccc(C(=O)OC(C)C(=O)NC23CC4CC(CC(C4)C2)C3)cc1 (stereo not shown) | -3.81 | 
O=C(Nc1cccc(S(=O)(=O)N2CCOCC2)c1)c1cn(-c2ccccc2)nc1-c1ccc(Cl)cc1 | 13.8 | 
O=C(COc1ccccc1C(=O)Nc1ccc(S(=O)(=O)Nc2nccs2)cc1)Nc1cccc(C(F)(F)F)c1 | 10.1 | 
CCCCCCCCNC(=O)/C(C#N)=C/c1c[nH]c2ccccc12 | 9.56 | 
COc1ccc(N(C)S(=O)(=O)c2cccc(C(=O)Nc3ccc4ccccc4c3)c2)cc1 | -4.02 | 
COc1ccc(N(C)S(=O)(=O)c2cccc(C(=O)Nc3ccc(Cl)cc3)c2)cc1 |  | 17.6
Cc1ccc(C(C)(C)C)cc1S(=O)(=O)Nc1cccc(C(=O)NNC(=O)c2cccc(S(=O)(=O)Nc3cccc(C(F)(F)F)c3)c2)c1 | -8.09 | 
COC(=O)c1cc(-c2csc(NC(=O)c3cccc(NC(=O)c4cnoc4C)c3)n2)c[nH]1 | 30.1 | 
